Molecules are shown by their SMILES. Counter-ions that a name gives are not always drawn.

One assay concerns 786-O. The assay can be described thus: Euclidean distance of Cell Painting phenotypic profile (signed KS, 77 features) to DMSO centroid (dimensionless distance); 5 or 10 uM (library dependent); higher = stronger phenotypic change vs DMSO (phenoactivity). To be noted: 48 h. Summed up: (§1)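 Phenoactivity is computed as Euclidean distance to the median vehicle profile. The profiles, drawn from 77 Harmony features scored as signed Kolmogorov-Smirnov statistics versus same-plate vehicle wells, were corrected for plate position, correlation-weighted and replicate-averaged at the top dose. Stained cells were imaged confocally at 20X (9 fields/well) after 48 h with library compounds at 10 or 5 uM, 0.1% DMSO final, in five cancer lines and a healthy fibroblast line.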
Regarding `S=C(NCc1ccc2c(c1)OCO2)N1CCN(c2ncnc3c2oc2ccccc23)CC1` [Amuvatinib (MP-470)], the Euclidean distance was determined as 1.2.

`C=C1CC[C@@H]2[C@](C)(CO)[C@H](O)CC[C@@]2(C)[C@H]1C/C=C1\C=COC1=O` [Dehydroandrographolide] had an Euclidean distance of 1.

For `C=CCN1CCCC1CNC(=O)c1cc2nn[nH]c2cc1OC` (stereo not drawn) [Alizapride HCl], the Euclidean distance stood at 0.796.

The compound `CC[C@H](Nc1ncnc2[nH]cnc12)c1nc2cccc(F)c2c(=O)n1-c1ccccc1` [CAL-101 (Idelalisib. GS-1101)] returned an Euclidean distance of 1.28.

On to `CO/N=C(\C(=O)N[C@@H]1C(=O)N2C(C(=O)O)=C(CSC(=O)c3ccco3)CS[C@H]12)c1csc(N)n1` [Ceftiofur], for which the Euclidean distance was 0.442.

On to `CC[C@H](C)C(=O)O[C@H]1C[C@@H](C)C=C2C=C[C@H](C)[C@H](CC[C@@H]3C[C@@H](O)CC(=O)O3)[C@H]21` [Lovastatin], for which the Euclidean distance came out at 1.17.

In the case of `Nc1c(CC(=O)O)cccc1C(=O)c1ccc(Br)cc1` [Bromfenac Sodium], the Euclidean distance came to 1.21.

For the compound `O=c1c(-n2ccnn2)c[nH]n1-c1cc(N2CCOCC2)ncn1` [Molidustat (BAY 85-3934)], the Euclidean distance was found to be 1.15.

With `O=C(O)c1ccc(CN2CCC(CN[C@@H]3C[C@H]3c3ccccc3)CC2)cc1`, the Euclidean distance was determined as 1.04.

Compound `CN(C)Cc1ccc(-c2nc3cccc4c3n2CCNC4=O)cc1` yielded an Euclidean distance of 1.75.

In turn, `Cc1c(S(=O)(=O)O)oc2c1C(=O)C(=O)c1c-2ccc2c1CCCC2(C)C` [Tanshinone IIA sulfonate (sodium)] had an Euclidean distance of 0.814.

The compound `NC(=S)N/N=C/c1ncccc1N` [Triapine] returned an Euclidean distance of 3.56.

`OCC(O)CN1CCN(c2ccccc2)CC1` (stereo not drawn) [Dropropizine] gave an Euclidean distance of 1.11.

`CN(C)CCOC(c1ccccc1)c1ccccc1.Cn1c(=O)c2[nH]c(Cl)nc2n(C)c1=O` [Dimenhydrinate] displayed an Euclidean distance of 0.947.

On to `CC(C)(S)[C@@H](N)C(=O)O` [Penicillamine], for which the Euclidean distance amounted to 1.02.

Turning to `CN1CCC(COc2cnc(-c3cccc(Cn4nc(-c5cccc(C#N)c5)ccc4=O)c3)nc2)CC1`, the Euclidean distance is 1.74.

`C[C@@H](O)[C@H]1C(=O)N2C(C(=O)O)=C(SCCNC=N)C[C@H]12` [Imipenem]: the Euclidean distance came out at 0.957.

The compound `Oc1c2ccccc2c2c3c(cccc13)N=N2` yielded an Euclidean distance of 1.18.

In the case of `O=C(/C=C/C#Cc1cccc(NS(=O)(=O)c2ccccc2)c1)NO` [Oxamflatin], the Euclidean distance was found to be 3.39.

`CC(C)(CO)c1cc2cc(NC(=O)C3(c4ccc5c(c4)OC(F)(F)O5)CC3)c(F)cc2n1C[C@@H](O)CO` displayed an Euclidean distance of 1.47.

For the compound `CCOc1nc2cccc(C(=O)O)c2n1Cc1ccc(-c2ccccc2-c2noc(=O)[nH]2)cc1` [Azilsartan], the Euclidean distance amounted to 0.834.

The compound `N#Cc1ccc(C2CCCc3cncn32)cc1` (stereo not drawn) [Fadrozole] yielded an Euclidean distance of 1.22.

On to `O=c1cc(-c2ccc(O)cc2)oc2cc(O)cc(O)c12` [Apigenin], for which the Euclidean distance stood at 1.18.

Take `O=C1c2c(O)ccc(O)c2C(=O)c2c(NCCNCCO)ccc(NCCNCCO)c21` [Mitoxantrone HCl]: the Euclidean distance was found to be 4.89.

With `CCCCOc1ccc(C(=O)CCN2CCCCC2)cc1` [Dyclonine HCl], the Euclidean distance is 1.45.

`O=C(O)/C=C/c1ccc(O)c(O)c1` [Caffeic Acid] yielded an Euclidean distance of 0.946.

With `Cn1c([N+](=O)[O-])cnc1COC(N)=O` [Ronidazole], the Euclidean distance amounted to 1.13.

`CC(NCCC(c1ccccc1)c1ccccc1)c1ccccc1` (stereo not drawn) [Fendiline hydrochloride] registered an Euclidean distance of 1.96.

For `CCn1c(=O)c2c(nc(/C=C/c3ccc(OC)c(OC)c3)n2C)n(CC)c1=O` [Istradefylline], the Euclidean distance is 1.47.

`C[C@H](NC(=O)Cc1cc(F)cc(F)c1)C(=O)N[C@H](C(=O)OC(C)(C)C)c1ccccc1`: the Euclidean distance worked out at 1.92.

For the compound `CCOC(=O)[C@H](CCc1ccccc1)N[C@@H](C)C(=O)N1C(=O)N(C)C[C@H]1C(=O)O` [Imidapril HCl], the Euclidean distance is 0.604.

Compound `CCC1=C(C)CN(C(=O)NCCc2ccc(S(=O)(=O)NC(=O)N[C@H]3CC[C@H](C)CC3)cc2)C1=O` [Glimepiride] registered an Euclidean distance of 1.39.

`Cc1nc(NC(=O)N2CCC[C@H]2C(N)=O)sc1-c1ccnc(C(C)(C)C(F)(F)F)c1` [Alpelisib (BYL719)]: the Euclidean distance stood at 1.4.

In the case of `CCCC(=O)[O-].[Na+]` [Sodium butyrate], the Euclidean distance is 1.42.

Take `Cc1cc2c(F)c(Oc3ncnn4cc(OC[C@@H](C)OC(=O)[C@H](C)N)c(C)c34)ccc2[nH]1`: the Euclidean distance is 2.11.

`Cc1ccc([C@@H]2O[C@H](CO)[C@@H](O)[C@H](O)[C@H]2O)cc1Cc1ccc(-c2ccc(F)cc2)s1` [Canagliflozin hemihydrate]: the Euclidean distance stood at 1.46.

As for `Cc1nc(-c2ccc(OCC(C)C)c(C#N)c2)sc1C(=O)O` [Febuxostat], the Euclidean distance is 0.758.

As to `Oc1ccc(Nc2nc(-c3ccc(Cl)cc3)cs2)cc1`, the Euclidean distance was found to be 1.72.

As for `Cc1c(-c2cnccn2)ssc1=S` [Oltipraz], the Euclidean distance was determined as 1.13.

In the next assay the test system is A549. Described as above. To be noted: 48 h. Summed up:
as §1
In turn, `S=C(NCc1ccc2c(c1)OCO2)N1CCN(c2ncnc3c2oc2ccccc23)CC1` [Amuvatinib (MP-470)] registered an Euclidean distance of 1.72.

As for `C=C1CC[C@@H]2[C@](C)(CO)[C@H](O)CC[C@@]2(C)[C@H]1C/C=C1\C=COC1=O` [Dehydroandrographolide], the Euclidean distance came to 0.867.

`C=CCN1CCCC1CNC(=O)c1cc2nn[nH]c2cc1OC` (stereo not drawn) [Alizapride HCl] came in with an Euclidean distance of 1.43.

The compound `CC[C@H](Nc1ncnc2[nH]cnc12)c1nc2cccc(F)c2c(=O)n1-c1ccccc1` [CAL-101 (Idelalisib. GS-1101)] yielded an Euclidean distance of 0.736.

`CO/N=C(\C(=O)N[C@@H]1C(=O)N2C(C(=O)O)=C(CSC(=O)c3ccco3)CS[C@H]12)c1csc(N)n1` [Ceftiofur] returned an Euclidean distance of 0.362.

Regarding `CC[C@H](C)C(=O)O[C@H]1C[C@@H](C)C=C2C=C[C@H](C)[C@H](CC[C@@H]3C[C@@H](O)CC(=O)O3)[C@H]21` [Lovastatin], the Euclidean distance stood at 1.61.

Take `Nc1c(CC(=O)O)cccc1C(=O)c1ccc(Br)cc1` [Bromfenac Sodium]: the Euclidean distance is 1.01.

In turn, `O=c1c(-n2ccnn2)c[nH]n1-c1cc(N2CCOCC2)ncn1` [Molidustat (BAY 85-3934)] yielded an Euclidean distance of 0.806.

On to `O=C(O)c1ccc(CN2CCC(CN[C@@H]3C[C@H]3c3ccccc3)CC2)cc1`, for which the Euclidean distance was 1.01.

Compound `CN(C)Cc1ccc(-c2nc3cccc4c3n2CCNC4=O)cc1` yielded an Euclidean distance of 1.77.

`Cc1c(S(=O)(=O)O)oc2c1C(=O)C(=O)c1c-2ccc2c1CCCC2(C)C` [Tanshinone IIA sulfonate (sodium)] displayed an Euclidean distance of 0.633.

The compound `NC(=S)N/N=C/c1ncccc1N` [Triapine] had an Euclidean distance of 2.65.

`OCC(O)CN1CCN(c2ccccc2)CC1` (stereo not drawn) [Dropropizine] showed an Euclidean distance of 1.8.

With `CN(C)CCOC(c1ccccc1)c1ccccc1.Cn1c(=O)c2[nH]c(Cl)nc2n(C)c1=O` [Dimenhydrinate], the Euclidean distance amounted to 1.

The compound `CC(C)(S)[C@@H](N)C(=O)O` [Penicillamine] yielded an Euclidean distance of 1.29.

Take `CN1CCC(COc2cnc(-c3cccc(Cn4nc(-c5cccc(C#N)c5)ccc4=O)c3)nc2)CC1`: the Euclidean distance was 3.89.

Turning to `C[C@@H](O)[C@H]1C(=O)N2C(C(=O)O)=C(SCCNC=N)C[C@H]12` [Imipenem], the Euclidean distance was 1.45.

For `Oc1c2ccccc2c2c3c(cccc13)N=N2`, the Euclidean distance is 1.08.

Turning to `O=C(/C=C/C#Cc1cccc(NS(=O)(=O)c2ccccc2)c1)NO` [Oxamflatin], the Euclidean distance was 3.01.

Compound `CC(C)(CO)c1cc2cc(NC(=O)C3(c4ccc5c(c4)OC(F)(F)O5)CC3)c(F)cc2n1C[C@@H](O)CO` displayed an Euclidean distance of 1.89.

Consider `CCOc1nc2cccc(C(=O)O)c2n1Cc1ccc(-c2ccccc2-c2noc(=O)[nH]2)cc1` [Azilsartan], for which the Euclidean distance came to 0.784.

`N#Cc1ccc(C2CCCc3cncn32)cc1` (stereo not drawn) [Fadrozole] gave an Euclidean distance of 0.722.

Take `O=c1cc(-c2ccc(O)cc2)oc2cc(O)cc(O)c12` [Apigenin]: the Euclidean distance was found to be 0.946.

As for `O=C1c2c(O)ccc(O)c2C(=O)c2c(NCCNCCO)ccc(NCCNCCO)c21` [Mitoxantrone HCl], the Euclidean distance amounted to 4.24.

As to `CCCCOc1ccc(C(=O)CCN2CCCCC2)cc1` [Dyclonine HCl], the Euclidean distance is 0.937.

In turn, `O=C(O)/C=C/c1ccc(O)c(O)c1` [Caffeic Acid] came in with an Euclidean distance of 0.603.

The compound `Cn1c([N+](=O)[O-])cnc1COC(N)=O` [Ronidazole] came in with an Euclidean distance of 0.834.

With `CC(NCCC(c1ccccc1)c1ccccc1)c1ccccc1` (stereo not drawn) [Fendiline hydrochloride], the Euclidean distance came out at 2.16.

Compound `CCn1c(=O)c2c(nc(/C=C/c3ccc(OC)c(OC)c3)n2C)n(CC)c1=O` [Istradefylline] displayed an Euclidean distance of 1.5.

Turning to `C[C@H](NC(=O)Cc1cc(F)cc(F)c1)C(=O)N[C@H](C(=O)OC(C)(C)C)c1ccccc1`, the Euclidean distance came to 1.48.

`CCOC(=O)[C@H](CCc1ccccc1)N[C@@H](C)C(=O)N1C(=O)N(C)C[C@H]1C(=O)O` [Imidapril HCl] gave an Euclidean distance of 0.657.

In the case of `CCC1=C(C)CN(C(=O)NCCc2ccc(S(=O)(=O)NC(=O)N[C@H]3CC[C@H](C)CC3)cc2)C1=O` [Glimepiride], the Euclidean distance stood at 0.608.

`Cc1nc(NC(=O)N2CCC[C@H]2C(N)=O)sc1-c1ccnc(C(C)(C)C(F)(F)F)c1` [Alpelisib (BYL719)] registered an Euclidean distance of 1.45.

Take `CCCC(=O)[O-].[Na+]` [Sodium butyrate]: the Euclidean distance turned out to be 0.966.

`Cc1cc2c(F)c(Oc3ncnn4cc(OC[C@@H](C)OC(=O)[C@H](C)N)c(C)c34)ccc2[nH]1` showed an Euclidean distance of 1.25.

On to `Cc1ccc([C@@H]2O[C@H](CO)[C@@H](O)[C@H](O)[C@H]2O)cc1Cc1ccc(-c2ccc(F)cc2)s1` [Canagliflozin hemihydrate], for which the Euclidean distance was 2.27.

Turning to `Cc1nc(-c2ccc(OCC(C)C)c(C#N)c2)sc1C(=O)O` [Febuxostat], the Euclidean distance was 0.915.

Consider `Oc1ccc(Nc2nc(-c3ccc(Cl)cc3)cs2)cc1`, for which the Euclidean distance worked out at 2.03.

Compound `Cc1c(-c2cnccn2)ssc1=S` [Oltipraz] displayed an Euclidean distance of 0.941.

The record behind these values is the supplement of paper PMC10127200.
